High-throughput results from PubChem BioAssay.
USP1 inh: USP1/UAF1 (human) deubiquitinase inhibition | AID 743255 | hit rate 0.23% among 390,000 | Potency, µM (top dose mostly 57.1 µM), for the others: at the highest dose activity change, negative = inhibition, hits mostly inhibitors | recombinant USP1/UAF1, Ub-Rhodamine cleavage fluorescence | O94782; note: potency is the fitted concentration of half-maximal effect; nearly all actives have a fitted effect of over 60% in size
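USP1/UAF1 complex at 1 nM was preincubated with compound for 15 min at room temperature, then Ub-Rho substrate (150nM final) was added. Fluorescence (480/540 nm) was read kinetically, 6 reads every 60 seconds.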
Tau FP inhib: inhibitors of human tau fibril formation; P10636; K18 P301L tau heparin fibrillization, Alexa594 FP, 6 h; Potency, µM (highest dose often 57.7 µM), for inactives: at the highest dose activity, negative = inhibition, actives largely listed as inhibitors; hit rate 0.39% among 280,000; AID 1468; note: potency is the fitted concentration of half-maximal effect; nearly all actives have a fitted effect of over 55% in size
Target sequence (P10636 561-689 P618L limits assumed): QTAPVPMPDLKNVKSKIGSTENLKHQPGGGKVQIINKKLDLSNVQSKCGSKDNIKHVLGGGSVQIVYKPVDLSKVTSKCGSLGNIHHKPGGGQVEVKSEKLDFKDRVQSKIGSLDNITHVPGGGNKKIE
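Heparin (20 uM) drove fibril formation of recombinant tau K18 P301L, 15 uM unlabeled with 0.24 uM Alexa 594 label, for 6 hr at 37 C in 100 mM sodium acetate pH 7. Fluorescence polarization (555/632 nm) read 1 hr after 30 uM ThT.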
Tau ThT inhib: tau fibrillization inhibition (ThT binding) | P10636 | Potency, µM (titrated, usually from 57.4 µM), without a hit: at the top dose activity, negative = inhibition, usual class: inhibitors | hit rate 2.1% among 270,000 | AID 1460 | recombinant tau K18 P301L, heparin-induced fibrillization, ThT fluorescence; note: potency is the fitted concentration of half-maximal effect; nearly all actives have a fitted effect of over 55% in size
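Heparin-induced fibrillization of the P301L-mutant K18 repeat-domain fragment of human tau was followed by ThT binding in quantitative high-throughput format.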
Tau fluor cs: counter-screen for tau fibril formation inhibitors. hit rate 0.93% among 280,000. Potency, µM (titrated, usually from 57.7 µM), inactives show at the top dose activity change, negative = decrease. tau K18 P301L (four-repeat tau fragment) Alexa594 fluorescence, heparin fibrillization; note: potency is the fitted concentration of half-maximal effect; nearly all actives have a fitted effect of over 55% in size
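Human K18 P301L tau (15 uM unlabeled plus 0.24 uM Alexa 594-labeled, final) in 100 mM sodium acetate pH 7 was mixed with compound and 20 uM heparin and incubated 6 hr at 37 C.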
Coupling enz: coupling enzyme interference in Giardia aldolase counter-screen; coupling enzyme system counterscreen, AmpLite Red fluorescence; activity change, negative = inhibition, % at 58.2 µM, hits read low; hit rate 0.67% among 290,000; in the data active = activity change below about -30%
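Fluorescence at 525 nm excitation and 598 nm emission measured inhibition of the coupled detection system without aldolase. Compounds (at 57.5 uM final) were preincubated 10 min at room temperature with coupling enzyme reagent before a 20 min substrate/AmpLite Red step.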
* marks the source's active call; other numbers are inactive results; ? = inconclusive; / = no result shown; [ ] = another dose, or the depositor's remark. Only some compounds are listed: those with a hit (about 2.3% of all), similar ones and a draw of the others. Unless noted, calls come from the whole dose curve; as a rule, active = well fitted curve in the direction sought with a large enough effect; inconclusive = small, poorly fitted or top-dose-only effect, or another doubt; inactive = no such curve, though single readings can be large; an effect the other way counts as inactive or inconclusive. % is set by controls: 0 for no effect and ±100 for the full control effect.

SMILES | USP1 inh | Tau FP inhib | Tau ThT inhib | Tau fluor cs | Coupling enz
CCn1c(SCC(=O)N/N=C/c2ccc(C)o2)nnc1-c1ccc(C(C)(C)C)cc1 | -5% | 2% | -12% | -2% | -1
COc1ccc(NC(=O)/C(N=Nc2ccc(Cl)c(S(=O)(=O)Nc3ccc(Cl)cc3)c2)=C(\C)O)cc1 | -8% | / | / | / | /
Cc1nc(N2CCCC2)ncc1C(=O)Nc1ccccc1 | -16% | 5% | 2% | 4% | /
Cc1cc(C)c(O)c(-c2cc(C(=O)Nc3ccc(S(=O)(=O)N4CCOCC4)cc3)[nH]n2)c1 | 3% | ? | 1% | 14µM*[quencher] | 0
COc1ccc(Nc2cc(C(=O)NCCCN3CCOCC3)c3ccccc3n2)c(OC)c1 | -18% | 9% | ? | -25% | 0
O=C(O)c1ccc(NS(=O)(=O)c2ccc3c(c2)C2C=CCC2C(c2ccccc2F)N3)cc1 (stereo not drawn) | -24% | ? | 32µM* | ? | -1
CCOC(=O)c1c(C)oc2ccc(N(C(C)=O)S(=O)(=O)c3c(C)cc(C)cc3C)cc12 | -17% | -7% | -9% | -7% | /
CCOC(=O)c1c(C)[nH]c(N=Nc2ccc(C)cc2C)c1C | -17% | 13% | 6.3µM* | ? | -22
Nc1c(C=C2C=CC(=O)C=C2)c(=O)nc2snc(SCc3ccccc3)n12 | -7% | ? | 7.9µM* | ? | 20
Cc1cc(C)c2nc(NNC(=O)c3cc(=O)c4ccccc4o3)sc2c1 | 28µM* | -10% | 5µM* | ? | -10
COc1ccc(NC(=O)Nc2ccc(Cc3ccncc3)cc2)c(OC)c1 | -25% | ? | ? | 25µM*[quencher] | 1
C(=N\Nc1ccccc1)/c1ccc(N2CCOCC2)cc1 | -18% | 12% | 35µM* | ? | 1
Cc1nc(-n2nc(C)c(Cc3ccc(Cl)cc3)c2C)sc1C(=O)N1CCC(C)CC1 | ? | 5% | -15% | -2% | /
OCCNC(=S)Nc1ccc2nsnc2c1 | ? | -8% | -9% | -3% | -47*
Cc1ccn2c(Nc3ccc4c(c3)OCO4)c(-c3ccc(O)cc3)nc2c1 | -14% | 3% | ? | 18µM*[quencher] | 1
Clc1ccc(Nc2ccc(-n3ccnc3)nn2)cc1Cl | -8% | ? | 1% | 13µM*[quencher] | 0
C=C(C)COc1ccc(-c2[nH]ncc2Oc2ccccc2OCC)c(O)c1 | -9% | ? | ? | 4µM*[quencher] | -3
O=C(O)c1ccccc1O[C@@H]1O[C@H](C(=O)O)[C@@H](O)[C@H](O)[C@H]1O | / | / | / | / | 2
CCn1c(C(=O)N2CCC(C(=O)N3CCN(c4ccc(OC)cc4)CC3)CC2)cc2sccc21 | 3% | 0% | ? | -11% | /
COc1cccc(CNC(=O)C2Cc3cc(S(=O)(=O)N4CCCCCC4)ccc3N2C(C)=O)c1 (stereo not drawn) | -19% | -6% | -14% | -22% | /
COc1cc(/C=C2/CC/C(=C/c3ccc(O)c(OC)c3)C2=O)ccc1O | -16% | ? | 0.89µM* | -22% | -1
COc1ccc(CNC(=O)CN2N=C(c3ccc(Cl)cc3)CCC2=O)cc1 | ? | -12% | -7% | -18% | /
Cc1cc(N=NC(=O)c2ccccc2O)c2ccccc2c1O | -20% | ? | 14µM* | ? | -11
CCOC(=O)CC(C(=O)OCC)C1CCCCC1=O (stereo not drawn) | / | 1% | -9% | -8% | 0
COc1cc2c(cc1OC)C(c1ccc(Cl)cc1)N(c1ccc(C)c(F)c1)C(=O)C2 (stereo not drawn) | -12% | 5% | ? | -11% | /
O=C(Oc1csc(=S)n1C(=O)c1ccccc1)c1ccccc1 | -18% | -16% | 11µM* | -25% | 0
Cn1ncc2c(Nc3ccc(O)cc3)nc(Cl)nc21 | -3% | 14% | -14% | -17% | 0
